Experimental data as given in the supplement of paper PMC10338343.
± gives the standard deviation. Over roughly 5,500 sequences, “pre-steady-state target cleavage rate” has its median near 0.1; the highest 2% begin near 0.64. The entries come from a sample that favours the highest values as a whole.

The sequences below were run on MIWI (PIWIL1) piRISC loaded with piRNA #2 (30 nt) (assay: pre-steady-state target cleavage rate (min^-1); MIWI and MILI are mouse PIWI proteins and EfPiwi is from a freshwater sponge; tags in brackets are library labels; higher = faster piRNA-guided slicing of the target). Details: guide: piRNA #2 5'p-UUAGGUAACCCAGUAGAUCCAGAGGAAUUC; auxiliary factor: 500 nM mouse GTSF1.
Procedure: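 Cleave-'n-Seq: a library of target RNAs (target site embedded in constant flanks, ACAGCATTCCGCGTTAGTGATATCCG... 5' flank; DNA-blocked outside the site) at 0.1 nM was incubated with 1 nM active mouse MILI or MIWI piRISC (synthetic 5'-monophosphorylated piRNA guide) with or without 500 nM mouse GTSF1 at 33 °C for 1 min to 16 h. Uncleaved targets were sequenced and normalised to non-target controls, and the pooled three trials were fitted to a burst-and-steady-state model to give the pre-steady-state cleavage rate (min^-1; k3 is constrained to at most 1e-4). Sequence is the target site only; target names encode pairing extent (gX:gY) and contiguous / 1-mismatch / 2-mismatch / bulge geometry. Fits with R² ≤ 0 are excluded.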

Row | Sequence | pre-steady-state target cleavage rate
1 | CUUAAGGACUGGAUCAACUGGCUUACCUAA | 0.0268 ± 0.022
2 | CUUAAGGAGUGGGAUCUACUGGGUUACCUAA | 0.0146 ± 0.0073
3 | CUUAAGCUCUGGAUCUACUGGGUAACCAAA | 0.0234 ± 0.0094
4 | CUUAAGGACAGGAUCUACUGCGUUACCUAA | 0.0331 ± 0.017
5 | CUAUUCCUGACGAUCUACUGGGUUACCUAA | 0.133 ± 0.023
6 | CUUAUACCUCUGGAUCUACUGGGUUACCUAA | 0.389 ± 0.061
7 | GAAUUCCUCUGGUUCUACUGGGUAACCUAA | 0.288 ± 0.063
8 | CUUAAGGAGACCUUCUACAGCGUUACCUAA | 0.00566 ± 0.0029
9 | CUAUUCCUCUCGUUCUACUGGGUUACCUAA | 0.75 ± 0.077
10 | CUAUUCCUCUGGAUCUACUGCGUUACCUAA | 0.521 ± 0.065
11 | GAAUUCCUCUCGAUCUACUCGGUUACCUAA | 0.123 ± 0.018
12 | CUUAUCCUCUGGUUCUACUGCGUUACCUAA | 0.455 ± 0.04
13 | CUAUUCCUCUAGGAUCUACUGGGUUACCUAA | 0.278 ± 0.041
14 | CUUAAGGUCUGGUUCUAGUGGGUUACCUAA | 0.0776 ± 0.014
15 | GAAUUCCUCUGGAAGUACUGGGUUACCUAA | 0.511 ± 0.047
16 | CAAAUCCUCUCGAUCUACUGGGUUACCUAA | 0.641 ± 0.05
17 | CAAUUCCUCUCGAUCUACUGGGUUACCUAA | 0.822 ± 0.063
18 | CUAUUCCUCUGGAUGUACUGGGUUACCUUA | 0.403 ± 0.043
19 | CUUUUCCGUCUGGAUCUACUGGGUUACCUAA | 0.385 ± 0.039
20 | CUUAACCUCUGGAUCUACUGGAGUUACCUAA | 0.00317 ± 0.0031
21 | CAAUUCCUCUGGAUCUACUGAGGUUACCUAA | 0.00648 ± 0.0048
22 | CUUAUCCUCUGGAUCUACUCGGUUACCUAA | 0.0981 ± 0.018
23 | CUUAAGGUCUGGAUCUACUGCGUUACCAAA | 0.109 ± 0.029
24 | CUUUUCCUCUGCAUCUACUGCGUUACCUAA | 0.49 ± 0.037
25 | CAAUUCCUCUGAGAUCUACUGGGUUACCUAA | 0.545 ± 0.057

Row | Sequence | pre-steady-state target cleavage rate
26 | CUUAACCUCUGGAUCUUCUGGGUUUCCUAA | 0.042 ± 0.0092
27 | CUAUUCCUCUGGAUCUACUGGGUUAACUAA | 0.349 ± 0.071
28 | CUAUACCUCUGCAUCUACUGGGUUACCUAA | 0.439 ± 0.042
29 | CUUAUCCUCUCGUUCUACUGGGUUACCUAA | 0.41 ± 0.039
30 | CUUAUGCUCUGGAUCUACUGGGUUACGUAA | 0.534 ± 0.042
31 | CUUAACCUCUGGAUCUUCAGGGUUACCUAA | 0.112 ± 0.014
32 | CAAUUCCUCUGGAUCUACAGGGUUUCCUAA | 0.178 ± 0.026
33 | CUUAAGCUGUGGAUCUACUGGGUUUCCUAA | 0.0403 ± 0.019
34 | CAAUUCCUCAGGAUCUACUGGGUAACCUAA | 0.336 ± 0.056
35 | CAAUUCCUCUGGAUCUACUGGGUUAACUAA | 0.386 ± 0.098
36 | CAAUUCCUCUGGUUCUACUGGGUUACCUUA | 0.475 ± 0.066
37 | CUUAACCUCUCGAUCUACUGCGUUACCUAA | 0.614 ± 0.057
38 | CUUAUCCUCUCCAUCUACUGGGUUACCUAA | 0.422 ± 0.033
39 | CAAUUCCUGACGAUCUACUGGGUUACCUAA | 0.212 ± 0.034
40 | CUAUUCCUCUCGAUCUACUGGGUUACCAAA | 0.711 ± 0.047
41 | GAAAUCCUCUCGAUCUACUGGGUUACCUAA | 0.586 ± 0.054
42 | CUAUUCCUCUGGAUCUACUCCGUUACCUAA | 0.0198 ± 0.0061
43 | GAAUACCUCUGGUUCUACUGGGUUACCUAA | 0.59 ± 0.052
44 | CUAAUCCUCUGGAUCAACUGGGUUACCUAA | 0.381 ± 0.043
45 | GAAUUCCUCUGGAUCUACUGAGUUACCUAA | 0.67 ± 0.046
46 | CAAUUCCUCAGGAUCUACUGCGUUACCUAA | 0.674 ± 0.071
47 | GAAUUCCUCAGGAUCUACUGGGUUACGUAA | 0.738 ± 0.062
48 | CUUUUCCUCUGGAUCUACUGGGUUACCAAA | 0.477 ± 0.052
49 | CUUAACCUCUGGAUCUACUCGGUUACCUUA | 0.052 ± 0.011
50 | CUUUUCCUCUCGAUGUACUGGGUUACCUAA | 0.592 ± 0.043

Row | Sequence | pre-steady-state target cleavage rate
51 | CAAUUCCUCUGCAUCUACUGCGUUACCUAA | 0.666 ± 0.058
52 | CUAUUCCUCUGGAUCUACUGGGUUACCUAAA | 0.333 ± 0.047
53 | GAAUACCUCUGGAUCUACUGGGUAACCUAA | 0.168 ± 0.035
54 | GAAUUCCACUGGAUCUACUGGGUUAGCUAA | 0.668 ± 0.12
55 | GAAUUCCUCAGGUUCUACUGGGUUACCUAA | 0.539 ± 0.049
56 | CUUAAGGUCAGGAUCUACUGGGUAACCUAA | 0.00869 ± 0.0069
57 | CUUUUCCUCUGCAUCUACUGGGAUACCUAA | 0.128 ± 0.018
58 | CUAUUCCACUCGAUCUACUGGGUUACCUAA | 0.703 ± 0.037
59 | GUAUUCCUCUGGUUCUACUGGGUUACCUAA | 0.0955 ± 0.034
60 | CAAUUCCACUGGAACUACUGGGUUACCUAA | 0.408 ± 0.042
61 | CUUUUCCUCUCGAUCUACUGGGUUACCUAA | 0.602 ± 0.04
62 | CUUAAGGUGAGGAUCUACUGGGUUACCUAA | 0.0307 ± 0.01
63 | GAAUUCCUCUCGUUCUACUGGGUUACCUAA | 0.793 ± 0.058
64 | CAAAAGCUCUGGAUCUACUGGGUUACCUAA | 0.105 ± 0.025
65 | GAAUUCCUCUGGAUUUACUGGGUUACCUAA | 0.425 ± 0.073
66 | CUUAUCCUCUGGAUCUACUGGGUUACAUAA | 0.742 ± 0.048
67 | GAAUUGCUCAGGAUCUACUGGGUUACCUAA | 0.168 ± 0.037
68 | GAAUUCCUCUGCUUCUACUGGGUUACCUAA | 0.48 ± 0.04
69 | CAAUUCCUCACGAUCUACUGGGUUACCUAA | 0.784 ± 0.05
70 | CAAUUCCACUGGAUCUACUGCGUUACCUAA | 0.468 ± 0.067
71 | CAAUUCCUCUGGAUCUACUGGGUUACGUAA | 0.598 ± 0.065
72 | CUAUUCCACUGGAUCUACUGGGUUACGUAA | 0.481 ± 0.066
73 | CAAUUCCUCAGGUUCUACUGGGUUACCUAA | 0.709 ± 0.054
74 | CUUUUCCUCUGGAUCUACACCGUUACCUAA | 0.0786 ± 0.0085
75 | CUAUUCCUCUGGAUCUACUGAGUUACCUAA | 0.823 ± 0.06

Row | Sequence | pre-steady-state target cleavage rate
76 | CUUAUCCUCUGGAUCUUCUGGGAUACCUAA | 0.144 ± 0.025
77 | CAAUUCCUCUGGAUUUACUGGGUUACCUAA | 0.681 ± 0.062
78 | CUAUUCCACUGGAUCUACUGGGUUUCCUAA | 0.448 ± 0.066
79 | CUUAACCUCUGGAUCUACAGGGUUAGCUAA | 0.0376 ± 0.0069
80 | GAAAUCCUCUGGAUCUACUGGGUUACGUAA | 0.532 ± 0.058
81 | CUUUUCCUCUGGAUCUACUGAGUUACCUAA | 0.727 ± 0.048
82 | CUUUUCCUCUGGAUCUACUGGGUUACGUAA | 0.664 ± 0.034
83 | CUUAUCCUCUGGAUCUACAGGGUUACCAAA | 0.237 ± 0.03
84 | CUUAAGUUCUGGAUCUACUGGGUUACCUAA | 0.274 ± 0.04
85 | CUUAACCACUGGAUCUACUGGGUUACGUAA | 0.402 ± 0.031
86 | CUUUUCCUCUGGAUCUUCUGGGAUACCUAA | 0.146 ± 0.022
87 | CAAUUCCUCUGGAUACUACUGGGUUACCUAA | 0.519 ± 0.068
88 | CUUAACCUGUGGAACUACUGGGUUACCUAA | 0.177 ± 0.048
89 | CAAUACCUCAGGAUCUACUGGGUUACCUAA | 0.656 ± 0.061
90 | CUAUUCCUCUCCAUCUACUGGGUUACCUAA | 0.647 ± 0.051
91 | CUAUUCCUCUCGAUCUACUGGGUUACCUAA | 0.734 ± 0.063
92 | GAAAUCCUCAGGAUCUACUGGGUUACCUAA | 0.446 ± 0.051
93 | CAAUUCCUCUGAUCUACUGGGUUACCUAA | 0.528 ± 0.061
94 | CUUAUCCUCUCGAUCUACUGGGUUACCAAA | 0.542 ± 0.041
95 | CAAUUCCUCUGGUUCUACUCGGUUACCUAA | 0.167 ± 0.014
96 | CUUAAGGUCUGGAUCUACUGGGUUACAUAA | 0.606 ± 0.054
97 | CAAUUCCUCAGGAUCUACUGGGUUACCUAA | 0.695 ± 0.062
98 | CUUUUCCUCUCGAUCUACUGGGUUUCCUAA | 0.509 ± 0.058
99 | CUUUUCCUCUGGUUCUACUGGGUUACCUAA | 0.621 ± 0.042
